Results taken from PubChem BioAssay (NCATS).
Values without a mark were called inactive. Calls follow the shape of the dose curve; as a rule, active = well fitted activation curve with a large enough effect; inconclusive = small, poorly fitted or top-dose-only effect; inactive = flat fitted curve, though single readings scatter.

Experiment: Cellular Toxicity (caspase-3) Mesangial (AID 660);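 also: combined caspase 3 and 7 activity read by Caspase-Glo luminescence; cells exposed to compound for 16 h before the caspase read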
Details: mesangial cells, normalized: DMSO 0%, 100 µM tamoxifen 100%; at 91.7 µM (top of the series)
Excerpt: NIH Chemical Genomics Center [NCGC]
NIH Molecular Libraries Screening Centers Network [MLSCN]
National Institutes of Environmental Health Sciences [NIEHS]
National Toxicology Program [NTP]
We have developed a 1536-well cell-based assay for quantitative high throughput screening (qHTS) against a number of cell lines to determine in vitro caspase 3/7 of small molecules. This particular assay uses the mesangial cell line which is derived from normal human renal glomeruli.
NCGC Assay Protocol Summary:
The Caspase-Glo 3/7 assay (Promega) is a homogeneous method to measure caspase-3 and caspase-7 activities in cultured cells. The quantitation of caspase 3/7 activity is based on the cleavage of a peptide-aminoluciferin substrate. After caspase cleaves the substrate the free aminoluciferin is liberated and serves as the substrate of luciferase, which generates the light. The luminescent signal is proportional to amount of caspase 3/7 activity present.
Using the Caspase-Glo 3/7 assay, the amount of caspase 3/7 activity was measured in the mesangial cell line with complete culture medium following compound treatment for 16 hours. The assay was performed in opaque white 1536-well plates. In the screen, tamoxifen and doxorubicin were used as positive controls. Library compounds were measured for their ability to cause the activation of caspase 3/7 in the cell line, as reflected by an increase in luminescence signal, in a concentration-dependent manner. Data were normalized to the controls for basal activity (DMSO only) and 100% stimulation (100 uM tamoxifen). AC50 values were determined from concentration-response data modeled with the standard Hill equation.
qHTS protocol for caspase 3/7 assay in mesangial cell line
[Step] [Parameter] [Value] [Description]
1. Reagent; 5 uL; 1000 mesangial cells/well
2. Time; 5 hr; 37 °C incubation
4. Controls; 23 nL; Tamoxifen 0.23 uM to 100 uM & doxorubicin 7.0 pM to 100 uM
5. Time; 16 hr; 37 °C incubation
6. Reagent; 5 uL; Caspase-Glo 3/7 reagent
7. Time; 20 min; Room Temperature
8. Detection; Luminescence; Viewlux plate reader
Keywords: caspase 3/7, apoptosis, mesangial cell line, luminescence, NTPHTS, NTPHTS_NCGC, NIEHS, EPA, DSSTox, MLSMR, MLSCN, NIH Roadmap, qHTS, NCGC

Row | SMILES | caspase-3 activation
1 | CC(=O)c1ccccn1 | 0.864%
2 | c1ccc2c(c1)ccc1ncccc12 | -0.196%
3 | CC(=O)Nc1ccccc1C | 2.04%
4 | OCCO | -0.444%
5 | N#Cc1ccccc1 | -0.669%
6 | Nc1cccc(N)c1 | 0.868%
7 | O=[N+]([O-])c1c(Cl)cc(Cl)cc1Cl | -0.0612%
8 | O=C(O)CCSSCCC(=O)O | -0.167%
9 | CCN(C(=O)N(CC)c1ccccc1)c1ccccc1 | 0.257%
10 | CC(O)COC(C)(C)C (stereo not given) | -1.28%
11 | Nc1ccc([N+](=O)[O-])c(N)c1 | -0.0443%
12 | CCC(C)(C)C(=O)O | 0.0755%
13 | CC(C)(C)OCC1CO1 (stereo not given) | 0.391%
14 | CC(C)CCOC(=O)/C=C/c1ccccc1 | 0.297%
15 | Cc1ccc(C(=O)O)cc1 | -0.126%
16 | NC(=O)/N=N/C(N)=O | -0.26%
17 | Nc1nc(-c2ccccc2)cs1 | 0.48%
18 | O=C(O)c1ccccc1Cl | -0.834%
19 | COc1ccc(N=[N+]([O-])c2ccc(OC)cc2)cc1 | -3.45%
20 | CN(C)c1cccc(O)c1 | 1.93%

Row | SMILES | caspase-3 activation
21 | Cc1ccccc1C=O | -0.421%
22 | Cc1ccc(Br)cc1 | -0.699%
23 | Nc1cccc(C(F)(F)F)c1 | 2.31%
24 | CCC(C)(C)OC | -0.415%
25 | Cc1ccco1 | 0.332%
26 | CC(=O)c1ccccc1[N+](=O)[O-] | -0.0773%
27 | Cc1ccc(N(C)C)cc1 | 0.102%
28 | COC(=O)CS | -1.25%
29 | CCC(O)C(C)(C)C (stereo not given) | 0.94%
30 | CCCCCCCCCCCCC1CO1 (stereo not given) | -0.00149%
31 | O=C(O[C@@H](C(=O)O)[C@@H](OC(=O)c1ccccc1)C(=O)O)c1ccccc1 | 0.793%
32 | CCOc1ccc(NC(C)=O)cc1N | 0.11%
33 | COC(=O)CC#N | 0.486%
34 | CCC(C)(C)C | 0.949%
35 | CC(C)(O)C(=O)O | -0.246%
36 | O=C(O)c1ccccc1[N+](=O)[O-] | 0.745%
37 | COC(=O)c1ccccc1 | 0.596%
38 | c1ccc2n[nH]nc2c1 | 0.6%
39 | ON=C1CCCCC1 | 0.894%
40 | CC1CCC2CC1C2(C)C (stereo not given) | 0.29%
